Measurements taken from PubChem BioAssay (EPA / NIEHS).
Inconclusive results are not listed. Active and inactive are the calls of the source. How the source made its calls: active means hit-call score of the fitted dose curve at least 0.9, where 1 is the maximum; inconclusive means response in the unintended direction; inactive means score below 0.9. Where a SMILES comes first, the peptide text is derived from it. Bridges are numbered along the chain shown (N, C = ends). [ ]: non-standard residue; d: D form. The star is where a group is joined. Ileψ(thiazoline)Cys = CC[C@H](C)[C@H](N)C1=N[C@H](C(=O)*)CS1; dOrn = NCCC[C@@H](N)C(=O)O

Legend:
[1] = TOX21_p53_BLA_p2_viability: Viability Assessment in the Tox21 HCT-116 p53 Agonism Beta-lactamase Assay, Phase 2 (AID 2283591);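 further: actives lower the ATP signal meaning cytotoxicity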
Outline: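 Cytotoxicity readout: CellTiter-Glo ATP luminescence, 30 min at room temperature, after the beta-lactamase read. Cells were HCT116 exposed 16 h at 37C to compounds pin-transferred at 217-fold dilution from DMSO stocks.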

[2] = target: Cellular tumor antigen p53 (Homo sapiens) (UniProt P04637); assay: TOX21_p53_BLA_p2_ratio: Tox21 HCT-116 p53 Agonism Beta-lactamase Assay, Ratio, Phase 2 (AID 2283592)
Chain of Cellular tumor antigen p53 (Homo sapiens) (P04637 whole entry, looked up): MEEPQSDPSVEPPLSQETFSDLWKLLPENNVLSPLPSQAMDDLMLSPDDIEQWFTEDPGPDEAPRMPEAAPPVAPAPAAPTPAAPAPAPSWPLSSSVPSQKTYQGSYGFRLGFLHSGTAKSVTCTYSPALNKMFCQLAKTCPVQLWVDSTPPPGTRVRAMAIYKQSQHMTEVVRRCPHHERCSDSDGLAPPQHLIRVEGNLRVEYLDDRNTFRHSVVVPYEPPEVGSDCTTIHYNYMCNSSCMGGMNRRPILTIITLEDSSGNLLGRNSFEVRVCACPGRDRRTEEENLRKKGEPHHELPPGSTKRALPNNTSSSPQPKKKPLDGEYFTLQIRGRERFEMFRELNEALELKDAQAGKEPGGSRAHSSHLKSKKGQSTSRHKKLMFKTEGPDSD
Outline: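 Readout: blue/green (460/530 nm) FRET emission ratio after 2 h CCF4-AM loading at room temperature, excitation 405 nm. HCT116 p53 bla cells, 16 h compound exposure at 37C, 5% CO2; agonist direction fitted against DMSO baseline.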

[3] = TOX21_p53_BLA_p3_viability: Viability Assessment in the Tox21 HCT-116 p53 Agonism Beta-lactamase Assay, Phase 3 (AID 2283593);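 further: cells exposed to compound for 16 h before reading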
Outline: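 Cellular ATP was quantified by CellTiter-Glo luminescence, read after 30 min at room temperature. Beforehand, HCT116 cells (4000/well) received compound 5 h post-seeding, 217-fold diluted from DMSO, then incubated 16 h at 37C.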

[4] = target: Cellular tumor antigen p53 (Homo sapiens) (UniProt P04637); assay: TOX21_p53_BLA_p3_ratio: Tox21 HCT-116 p53 Agonism Beta-lactamase Assay, Ratio, Phase 3 (AID 2283596)
Outline: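 Cells were seeded at 4000/well, rested 5 h at 37C, then dosed with DMSO compound solutions (217-fold dilution) for 16 h. CCF4-AM substrate was loaded for 2 h at room temperature, and the 460/530 nm emission ratio was fitted for gain of signal versus DMSO.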

[5] = TOX21_p53_BLA_p4_viability: Viability Assessment in the Tox21 HCT-116 p53 Agonism Beta-lactamase Assay, Phase 4 (AID 2283597);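 further: hits lower the luminescence signal meaning cytotoxicity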
Outline: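 ATP content by CellTiter-Glo luminescence, 30 min RT, read after the beta-lactamase ratio step. Cells: HCT116, 4000/well, compound added after 5 h, exposure 16 h at 37C. Signal loss = reduced viability.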

[6] = target: Cellular tumor antigen p53 (Homo sapiens) (UniProt P04637); assay: TOX21_p53_BLA_p5_ratio: Tox21 HCT-116 p53 Agonism Beta-lactamase Assay, Ratio, Phase 5 (AID 2283599)
Outline: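 Beta-lactamase reporter ratio (blue 460 nm over green 530 nm, 405 nm excitation) after 2 h CCF4-AM loading, in HCT-116 cells exposed 16 h at 37 C to compounds pinned at 217-fold dilution. Increases relative to DMSO baseline scored.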

[7] = TOX21_p53_BLA_p5_viability: Viability Assessment in the Tox21 HCT-116 p53 Agonism Beta-lactamase Assay, Phase 5 (AID 2283600)
Outline: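 ATP luminescence (CellTiter-Glo, 30 min, RT) served as the viability read-out, with loss of signal indicating cytotoxicity. Compounds in DMSO were pinned at a 217-fold dilution onto 4000 cells/well and incubated 16 h, 37C.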

[8] = target: Cellular tumor antigen p53 (Homo sapiens) (UniProt P04637); assay: TOX21_p53_BLA_p4_ratio: Tox21 HCT-116 p53 Agonism Beta-lactamase Assay, Ratio, Phase 4 (AID 2283601)
Outline: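 Signal is the blue/green (460nm/530nm) ratio of cleaved versus uncleaved CCF4-AM substrate, read after 2 h substrate loading. Cells were HCT116 carrying the p53-responsive beta-lactamase reporter, dosed 16 h at 37C, 5% CO2; CellTiter-Glo measured in parallel.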

Measured: AC50

CC[C@H](C)[C@H](N)C1=N[C@H](C(=O)N[C@@H](CC(C)C)C(=O)N[C@H](CCC(=O)O)C(=O)N[C@H](C(=O)N[C@H]2CCCCNC(=O)[C@H](CC(N)=O)NC(=O)[C@@H](CC(=O)O)NC(=O)[C@H](Cc3cnc[nH]3)NC(=O)[C@@H](Cc3ccccc3)NC(=O)[C@H]([C@@H](C)CC)NC(=O)[C@@H](CCCN)NC2=O)[C@@H](C)CC)CS1 ({Ileψ(thiazoline)Cys}-L[dE]IK[dOrn]I[dF]H[dD]N; lactam 4-C)
inactive: all assays above

CN1CCN(CCCN2c3ccccc3Sc3ccc(C(F)(F)F)cc32)CC1
active: [1] 36.4 µM | [5] 33.9 µM | [8] 43.1 µM
inactive: all other assays above

Nc1[nH]c(=O)ncc1F
inactive: all assays above

CCCCCCOc1ccc(C(=N)N(CCCC)CCCC)c2ccccc12
active: [1] 23 µM | [2] 32.7 µM | [3] 23 µM | [4] 36.4 µM | [5] 10.1 µM | [6] 29.5 µM | [7] 23 µM | [8] 19.9 µM

CCOC(=O)/C=C(C)/C=C/C=C(C)/C=C/c1c(C)cc(OC)c(C)c1C
inactive: all assays above

C[C@@H](O[C@H]1OCCN(Cc2n[nH]c(=O)[nH]2)[C@H]1c1ccc(F)cc1)c1cc(C(F)(F)F)cc(C(F)(F)F)c1
active: [1] 31.3 µM | [3] 33.4 µM | [5] 29.1 µM | [6] 34.2 µM | [7] 37.5 µM | [8] 35.1 µM
inactive: [2] | [4]

c1ccc(C(O[C@H]2CCCN(CCc3ccc4c(c3)OCO4)C2)c2ccccc2)cc1
inactive: all assays above

O=C(O)c1ccccc1[N+](=O)[O-]
active: [2] 73.7 µM | [6] 86.4 µM
inactive: all other assays above

CCOC(=O)Nc1ccc(NCc2ccc(F)cc2)nc1N
inactive: all assays above

CC[C@H]1OC(=O)[C@H](C)C(=O)[C@H](C)[C@@H](O[C@@H]2O[C@H](C)C[C@H](N(C)C)[C@H]2O)[C@](C)(OC)C[C@@H](C)C(=O)[C@H](C)[C@H]2N(CCCCn3cnc(-c4cccnc4)c3)C(=O)O[C@]12C
inactive: all assays above

S=C1NC=NC2N=CNC12 (stereo unspecified)
inactive: [7]
active: [1] 2.15 µM | [2] 7.37 µM | [3] 2.33 µM | [4] 7.71 µM | [5] 2.3 µM | [6] 6.33 µM | [8] 8.02 µM

CO[C@H]1C[C@H](O[C@@H]2/C(C)=C/C[C@@H]3C[C@@H](C[C@]4(CC[C@H](C)[C@@H](C5CCCCC5)O4)O3)OC(=O)[C@@H]3C=C(C)/C(=N/O)[C@H]4OC/C(=C\C=C\[C@@H]2C)[C@]43O)O[C@@H](C)[C@@H]1O
active: [5] 40.7 µM
inactive: all other assays above

CCCCC(CC)CN1CN(CC(CC)CCCC)CC(C)(N)C1 (stereo unspecified)
inactive: all assays above

CC(C)c1nc(N(C)S(C)(=O)=O)nc(-c2ccc(F)cc2)c1/C=C/C(O)CC(O)CC(=O)O (stereo unspecified)
inactive: all assays above

Cc1c(C)n(Cc2ccccc2)c2ccc(C(=O)OCCN(C)C)cc12
active: [5] 18.3 µM
inactive: all other assays above

NC(=O)C(c1ccccc1)(c1ccccc1)[C@@H]1CCN(CCc2ccc3c(c2)CCO3)C1
inactive: all assays above

C=CC(=O)O
inactive: all assays above

CNC[C@H](O)c1ccc(O)c(O)c1
inactive: all assays above

CCN(CC)CCCC(C)Nc1c2ccc(Cl)cc2nc2ccc(OC)cc12 (stereo unspecified)
active: [2] 25.8 µM | [4] 23.7 µM | [6] 38.7 µM | [8] 35.1 µM
inactive: [1] | [3] | [5] | [7]

CSc1ccc2c(c1)C(N1CCN(C)CC1)Cc1ccccc1S2 (stereo unspecified)
inactive: [4] | [6]
active: [1] 36.3 µM | [2] 44.4 µM | [3] 37.8 µM | [5] 34.5 µM | [7] 38.3 µM | [8] 42.4 µM

C[C@H]1O[C@@H](n2cc(F)c(=O)[nH]c2=O)[C@H](O)[C@@H]1O
inactive: [5] | [7]
active: [1] 17.9 µM | [2] 23 µM | [3] 15.5 µM | [4] 20.7 µM | [6] 24.4 µM | [8] 27.5 µM

Cc1cc(CC(=O)O)n(C)c1C(=O)c1ccc(Cl)cc1
inactive: all assays above

CN1[C@@H](CC(=O)c2ccccc2)CCC[C@H]1C[C@H](O)c1ccccc1
inactive: all assays above

CS(=O)(=O)Nc1ccc([N+](=O)[O-])cc1Oc1ccccc1
inactive: all assays above

C=CCNC(N)=S
inactive: all assays above

C[n+]1cc2c3c(ccc2c2ccc4cc5c(cc4c21)OCO5)OCO3
active: [1] 4.28 µM | [2] 4.96 µM | [3] 2.31 µM | [4] 2.32 µM | [5] 3.64 µM | [6] 5.66 µM | [7] 5.48 µM | [8] 9.14 µM

CCCN1C[C@H](CSC)C[C@@H]2c3cccc4[nH]cc(c34)C[C@H]21
inactive: all assays above

C1CCCC1.C1CCCC1.[Cl][V][Cl]
active: [5] 40.3 µM
inactive: all other assays above

Cc1c(C)n(CCN(C)C)c2ccc(C(=O)OCCN(C)C)cc12
active: [8] 40.2 µM
inactive: all other assays above

C=C1/C(=C\C=C2/CCC[C@]3(C)[C@@H]([C@H](C)CCCC(C)(C)O)CC[C@@H]23)C[C@@H](O)C[C@@H]1O
active: [1] 19.8 µM | [2] 37.8 µM | [3] 24.5 µM | [4] 25.4 µM | [5] 13 µM | [6] 27 µM | [7] 21 µM | [8] 26.1 µM

OCC(O)[C@@H](O)[C@H](O)[C@H](O)CO[C@H]1O[C@H](CO)[C@@H](O)[C@H](O)[C@H]1O (stereo partly specified)
inactive: all assays above

COc1cc(NC(C)CCCN)c2ncccc2c1 (stereo unspecified)
inactive: all assays above

CCCCNc1cc(C(=O)O)cc(S(N)(=O)=O)c1Oc1ccccc1
inactive: all assays above

CC1(C)S[C@@H]2[C@H](NC(=O)C(C(=O)O)c3ccccc3)C(=O)N2[C@H]1C(=O)O (stereo partly specified)
inactive: all assays above

CCN(CC)C(=O)/C(C#N)=C/c1cc(O)c(O)c([N+](=O)[O-])c1
active: [2] 33.7 µM
inactive: all other assays above

CCCCC(CC)COCCCN (stereo unspecified)
inactive: all assays above

CNc1ccc(O)cc1
active: [3] 82 µM | [7] 78 µM
inactive: all other assays above

C=C(Nc1ccc(OCC)cc1)Nc1ccc(OCC)cc1
inactive: all assays above

c1ccc(OCc2ccc(CCCN3CCOCC3)cc2)cc1
inactive: all assays above

[O-][N+](=Nc1ccccc1)c1ccccc1
inactive: all assays above

CC=C(C(=CC)c1ccc(O)cc1)c1ccc(O)cc1
active: [4] 4.02 µM | [8] 3.75 µM
inactive: all other assays above

NCCS
inactive: all assays above
